Out of some 310,000 compounds screened, about 14,000 (4.5%) showed an effect of 50% or more. The effect is printed as a negative number. The list comes from a sample in which strong results are over-represented; it also holds similar structures and randomly drawn compounds.

The record followed here is paper PMC4336329 (PLoS ONE, 2015).
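Further: peak tail current of the secondary pulse compared with the same well before compound.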

In the assay the target is human ether-à-go-go-related gene (hERG) potassium channel (human, UniProt Q12809). The experiment in a line: primary screen, population patch clamp on CHO cells stably expressing hERG; higher = less effect of the substance.
Chain of human ether-à-go-go-related gene (hERG) potassium channel (Q12809 whole entry, looked up): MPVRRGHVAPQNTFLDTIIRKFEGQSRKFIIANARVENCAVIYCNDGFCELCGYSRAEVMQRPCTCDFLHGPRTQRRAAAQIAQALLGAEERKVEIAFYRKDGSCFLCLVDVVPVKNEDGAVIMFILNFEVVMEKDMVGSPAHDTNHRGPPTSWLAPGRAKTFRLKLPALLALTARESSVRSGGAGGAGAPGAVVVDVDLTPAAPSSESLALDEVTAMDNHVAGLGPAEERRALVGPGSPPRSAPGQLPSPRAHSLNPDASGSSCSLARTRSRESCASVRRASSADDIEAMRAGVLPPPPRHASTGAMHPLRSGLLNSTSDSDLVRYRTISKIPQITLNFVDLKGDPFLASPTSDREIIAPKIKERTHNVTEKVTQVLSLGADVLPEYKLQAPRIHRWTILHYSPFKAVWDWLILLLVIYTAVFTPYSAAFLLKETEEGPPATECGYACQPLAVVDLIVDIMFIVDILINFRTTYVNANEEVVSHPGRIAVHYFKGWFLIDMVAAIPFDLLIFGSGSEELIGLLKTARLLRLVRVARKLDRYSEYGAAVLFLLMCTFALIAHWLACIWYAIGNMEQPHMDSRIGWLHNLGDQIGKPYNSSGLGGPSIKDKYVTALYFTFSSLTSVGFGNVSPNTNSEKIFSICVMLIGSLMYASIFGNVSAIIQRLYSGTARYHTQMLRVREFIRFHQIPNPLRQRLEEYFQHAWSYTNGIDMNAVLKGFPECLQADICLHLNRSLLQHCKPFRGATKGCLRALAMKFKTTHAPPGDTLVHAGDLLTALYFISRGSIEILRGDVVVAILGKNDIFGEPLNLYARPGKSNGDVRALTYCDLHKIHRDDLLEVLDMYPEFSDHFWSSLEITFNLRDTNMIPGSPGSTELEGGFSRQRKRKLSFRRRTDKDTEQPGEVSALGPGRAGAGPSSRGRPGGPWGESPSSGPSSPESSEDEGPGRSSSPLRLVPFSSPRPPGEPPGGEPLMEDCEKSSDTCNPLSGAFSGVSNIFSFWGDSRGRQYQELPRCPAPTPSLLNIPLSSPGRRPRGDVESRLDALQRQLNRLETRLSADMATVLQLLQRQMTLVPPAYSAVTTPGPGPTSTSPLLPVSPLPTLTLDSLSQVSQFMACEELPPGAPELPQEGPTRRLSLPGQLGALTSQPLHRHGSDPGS
Take `CCCCCN(C(=O)NC(=O)NC(C)CC)S(C)(=O)=O` (stereo not shown): the “hERG current change (%, negative = inhibition) at 10uM” value is 9.23%.

As for `COc1ccccc1NC(=O)N1CCC(C(=O)c2ccc(Cl)cc2)CC1`, the “hERG current change (%, negative = inhibition) at 10uM” value is on record as -72.7%.

Regarding `CC(C)c1nnc(NC(=O)c2nc(S(=O)(=O)Cc3ccccc3F)ncc2Cl)s1`, the “hERG current change (%, negative = inhibition) at 10uM” value is -5.79%.

On to `Cc1ccc(-n2ncc(C(=O)Nc3cc(Cl)ccc3C)c2C2CCNCC2)cc1C.Cl`, for which the “hERG current change (%, negative = inhibition) at 10uM” value came to -35.1%.

With `Cc1cccc2cc(CN(CCc3ccccc3)C(=O)N3CCOCC3)c3nnnn3c12`, the “hERG current change (%, negative = inhibition) at 10uM” value is listed as 12.5%.

Turning to `Cc1ccc(C)c(OCc2cc(C(=O)N3CCOCC3)no2)c1`, the “hERG current change (%, negative = inhibition) at 10uM” value was -3.82%.

On to `O=[N+]([O-])c1ccc2c(c1)[nH]c(=S)n2-c1ccccc1`, for which the “hERG current change (%, negative = inhibition) at 10uM” value was 36.4%.

Turning to `COc1ccc(S(=O)(=O)N2CCCCCC2)cc1C(=O)N(C)CCOc1ccc(Cl)cc1`, the “hERG current change (%, negative = inhibition) at 10uM” value is given as -47.7%.

For the molecule `CCOC(=O)N1CCN(C(=O)CN(Cc2ccc(Cl)cc2)S(=O)(=O)c2ccc(C)cc2)CC1`, the “hERG current change (%, negative = inhibition) at 10uM” value is given as -42.8%.

Take `NC(=O)COC(=O)c1ccccc1OCc1ccccc1`: the “hERG current change (%, negative = inhibition) at 10uM” value stood at 18.3%.

Regarding `COc1ccc(-c2nc3ccc([N+](=O)[O-])cc3[nH]2)cc1`, the “hERG current change (%, negative = inhibition) at 10uM” value is 13.5%.

`Cc1ccc(-c2nc3c(=O)n(C)c4ccccc4c3o2)cc1`: the “hERG current change (%, negative = inhibition) at 10uM” value was 22.3%.

For the molecule `CCN1CCN(c2ccc(S(=O)(=O)N3CCOCC3)cc2NC(=O)c2ccc(F)cc2Cl)CC1`, the “hERG current change (%, negative = inhibition) at 10uM” value was -35.7%.

Consider `Cc1cc(=O)[nH]c(SCCCOc2ccccc2Cl)n1`, for which the “hERG current change (%, negative = inhibition) at 10uM” value came to 3.82%.

Take `O=C(NC1CCCCC1)C1CC(=O)N(CCc2ccccc2)C1` (stereo not shown): the “hERG current change (%, negative = inhibition) at 10uM” value came to -7.01%.

For the molecule `CC1Sc2ccc(S(=O)(=O)N3CCN(c4cccc(Cl)c4)CC3)cc2NC1=O` (stereo not shown), the “hERG current change (%, negative = inhibition) at 10uM” value came to 9.32%.

As to `Cc1cc[n+](Cc2ccccc2)cc1.[O-][Cl+3]([O-])([O-])[O-]`, the “hERG current change (%, negative = inhibition) at 10uM” value amounted to 18.9%.

Consider `Cc1ccc(-n2[nH]c(C)c(/C=N/c3ccccn3)c2=O)cc1`, for which the “hERG current change (%, negative = inhibition) at 10uM” value is 2.58%.

`C=CCN1C(=O)c2ccc(C(=O)N(C)CC(=O)Nc3ccccc3Br)cc2C1=O`: the “hERG current change (%, negative = inhibition) at 10uM” value is 4.17%.

Consider `CN1C(=O)N(C)C(=O)C2(Cc3cc([N+](=O)[O-])ccc3N3CCN(C(=O)c4ccccc4)CC32)C1=O` (stereo not shown), for which the “hERG current change (%, negative = inhibition) at 10uM” value was -65%.

For the molecule `Cc1ccc2oc(=O)c3cc(C(=O)NCCCN4C(C)CCCC4C)sc3c2c1` (stereo not shown), the “hERG current change (%, negative = inhibition) at 10uM” value is given as -61.6%.

For `O=c1c(Cc2c(F)cccc2Cl)c(O)ccn1Cc1ccc(F)cc1`, the “hERG current change (%, negative = inhibition) at 10uM” value was determined as -0.211%.

For the molecule `CCn1c(SCC#N)nc2c(c1=O)C1(CCCC1)Cc1ccccc1-2`, the “hERG current change (%, negative = inhibition) at 10uM” value is reported as 2.38%.

As to `COc1cccc(CNC(=O)CCC2CCCN(c3cc(C)nc(N(C)C)n3)C2)c1` (stereo not shown), the “hERG current change (%, negative = inhibition) at 10uM” value is -62.4%.

As to `CCCc1cc(C(=O)Nc2ccc(C(=O)OC)cc2)cs1`, the “hERG current change (%, negative = inhibition) at 10uM” value amounted to 5.28%.

Consider `CC1CCCC(C)N1CCCNC(=O)CCn1c(=O)c2cccn2c2cccnc21` (stereo not shown), for which the “hERG current change (%, negative = inhibition) at 10uM” value was found to be 16.7%.

For the molecule `Cc1cc[n+](CC(=O)c2ccccc2)c2ccccc12.[Br-]`, the “hERG current change (%, negative = inhibition) at 10uM” value was -8.1%.

On to `COc1ccc(C(=O)Oc2coc(CSc3nnc(NC(=O)c4cccs4)s3)cc2=O)cc1`, for which the “hERG current change (%, negative = inhibition) at 10uM” value came to 24.2%.

With `O=C(NC1CCN(Cc2ccccc2)CC1)c1ccccc1Cl`, the “hERG current change (%, negative = inhibition) at 10uM” value is reported as 1.15%.

For `N#Cc1cc2c(nc1SCC(=O)Nc1cc(Cl)ccc1Cl)C1CCN2CC1`, the “hERG current change (%, negative = inhibition) at 10uM” value is -51.7%.

As for `CC1CC1C(=O)OCC(=O)Nc1ccccc1Oc1ccccc1` (stereo not shown), the “hERG current change (%, negative = inhibition) at 10uM” value turned out to be 13.9%.

Regarding `Cc1ccc(OCCN2CCN(c3nc(NCc4ccco4)c4ccccc4n3)CC2)cc1`, the “hERG current change (%, negative = inhibition) at 10uM” value is -62.6%.

For the molecule `C=CCn1c(O)c(N=O)c2cc(C)ccc21`, the “hERG current change (%, negative = inhibition) at 10uM” value was -8.69%.

`CN(CC(=O)NCc1ccc(F)cc1)Cc1cccc(Cl)c1`: the “hERG current change (%, negative = inhibition) at 10uM” value is on record as 4.92%.

For `Cc1cc(-n2cnnn2)cc(C)c1S(=O)(=O)NCCOc1ccccc1`, the “hERG current change (%, negative = inhibition) at 10uM” value was -38.5%.

On to `CC(/C=N\NC(=O)CN1CCN(S(=O)(=O)c2ccc(C)cc2)CC1)=C\c1ccccc1`, for which the “hERG current change (%, negative = inhibition) at 10uM” value is on record as -68.1%.

For the molecule `COc1cccc(C2=NOC(C(=O)N3CCN(C(=O)c4ccco4)CC3)C2)c1` (stereo not shown), the “hERG current change (%, negative = inhibition) at 10uM” value is listed as -40.1%.

On to `C/C(=N\NS(=O)(=O)c1ccc(C)c([N+](=O)[O-])c1)c1cc2ccccc2o1`, for which the “hERG current change (%, negative = inhibition) at 10uM” value is listed as -9.98%.

`CS(=O)(=O)Nc1ccc(C2=NN(C(=O)c3ccccc3)C(c3cccs3)C2)cc1` (stereo not shown): the “hERG current change (%, negative = inhibition) at 10uM” value is -59.6%.

For the molecule `CCn1c(CSc2nncn2-c2ccc(OC)cc2)nc2cc(S(=O)(=O)N(C)C)ccc21`, the “hERG current change (%, negative = inhibition) at 10uM” value is listed as -14.5%.
